# G9a inh: qHTS Assay for Inhibitors of Histone Lysine Methyltransferase G9a. actives 8.8% (n = 350,000). Histone-lysine N-methyltransferase EHMT2 (Homo sapiens), Q96KQ7. G9a H3K9 monomethylation, AlphaScreen, 2 h. Potency, µM (doses to about 102 µM), for the others: at the highest dose activity, negative = inhibition, hits mostly inhibitors; also: potency is read from the fitted curve at half-maximal effect; % is scaled to controls: 0 for no effect and ±100 for the full control effect; nearly all actives have a fitted effect of over 75% in size
#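 Methyltransferase reactions run at room temperature for 2 h (20 nM enzyme, 500 nM biotin-H3K9 peptide, 20 uM SAM) after a 15 min compound preincubation; product detected by AlphaScreen beads and anti-H3K9me1 antibody.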
# BAZ2B block: qHTS Assay for Inhibitors of BAZ2B; Bromodomain adjacent to zinc finger domain protein 2B (Homo sapiens), Q9UIF8; AlphaScreen BAZ2B-H3K14Ac peptide displacement; Potency, µM (titrated, usually from 114 µM), for the others: top-dose activity change, negative = inhibition, actives largely listed as inhibitors; actives 4.4% (n = 360,000); AID 504333, 2011; also: potency is read from the fitted curve at half-maximal effect; % is scaled to controls: 0 for no effect and ±100 for the full control effect; nearly all actives have a fitted effect of over 60% in size
#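 AlphaScreen displacement: compounds (up to 110uM) incubated 30 min at room temperature with a preformed 50 nM BAZ2B/50 nM biotinylated H3K14Ac peptide complex in PBS pH 7.4 with Tween-20. Donor and acceptor beads at 10 ug/mL final added, 20 min light-protected before reading.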
# CtBP-E1A blk: qHTS Assay for Inhibitors of the CtBP/E1A Interaction; CtBP / adenovirus E1A interaction (AlphaScreen); AID 651724, 2012; activity change, % (test concentration not listed); AlphaScreen GST-E1A/His-CtBP binding, 1536-well; hits give low values; actives 0.49% (n = 340,000); in the data active = activity change below about -65%; inconclusive = mostly about -30% to -63%; also: % is scaled to controls: 0 for no effect and ±100 for the full control effect
#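 Protein mix (5X: 125 nM each GST-E1A, His-CtBP) was incubated with pinned compound 2 h at 37 deg C in dark, in 50 mM Tris pH 8.0 buffer with 300 mM NaCl. Glutathione donor and nickel acceptor beads followed; AlphaScreen signal read after 1 h.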
# Six1-Eya2 blk: qHTS Assay for Inhibitors of the Six1/Eya2 Interaction | Homeobox protein SIX1 (Homo sapiens) + Protein phosphatase EYA2 (Homo sapiens), … | AlphaScreen GST-Six1/His-Eya2 binding, biochemical; hits give low values | activity change, % (test concentration not listed) | actives 0.56% (n = 360,000) | AID 651725, 2012; in the data active = activity change below about -65%; inconclusive = mostly about -30% to -63%; also: % is scaled to controls: 0 for no effect and ±100 for the full control effect
#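 GST-Six1 + His-Eya2 (5X stock: 250/500 nM); Tris pH 8.0, 300 mM NaCl, 0.05% BSA, 0.02% Tween 20; GSH donor/Ni acceptor beads; 1 h 37 °C dark; AlphaScreen readout.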
# HP1b binding inh: HTS for Inhibitors of HP1-beta Chromodomain Interactions with Methylated Histone Tails; Chromobox protein homolog 1 (Homo sapiens), P83916; AlphaScreen HP1-beta / biotin-H3K9me3 peptide binding; Potency, µM (top dose mostly 114 µM), for inactives: at the highest dose activity change, negative = inhibition, hits mostly inhibitors; actives 0.56% (n = 390,000); also: potency is read from the fitted curve at half-maximal effect; nearly all actives have a fitted effect of over 70% in size
#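 HP1-beta protein (50 nM final) preincubated 30 min at room temperature with biotinylated H3(1-18)K9me3 peptide (50 nM) in PBS pH 7.4, 0.01% Tween-20, then compound added for 30 min. AlphaScreen streptavidin donor/nickel chelate acceptor beads (10 ug/mL final), 30 min dark, luminescence read.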
# JMJD2A Tudor inh: qHTS Assay for Inhibitors of JMJD2A-Tudor Domain; AlphaScreen JMJD2A-Tudor / H3K4me3 peptide binding; Potency, µM (top dose mostly 114 µM), for the others: at the highest dose activity change, negative = inhibition, usual class: inhibitors; actives 4.4% (n = 390,000); AID 504339, 2011; also: potency is read from the fitted curve at half-maximal effect; % is scaled to controls: 0 for no effect and ±100 for the full control effect; nearly all actives have a fitted effect of over 50% in size
# Target sequence (O75164 whole entry, looked up, the tested form may be a part): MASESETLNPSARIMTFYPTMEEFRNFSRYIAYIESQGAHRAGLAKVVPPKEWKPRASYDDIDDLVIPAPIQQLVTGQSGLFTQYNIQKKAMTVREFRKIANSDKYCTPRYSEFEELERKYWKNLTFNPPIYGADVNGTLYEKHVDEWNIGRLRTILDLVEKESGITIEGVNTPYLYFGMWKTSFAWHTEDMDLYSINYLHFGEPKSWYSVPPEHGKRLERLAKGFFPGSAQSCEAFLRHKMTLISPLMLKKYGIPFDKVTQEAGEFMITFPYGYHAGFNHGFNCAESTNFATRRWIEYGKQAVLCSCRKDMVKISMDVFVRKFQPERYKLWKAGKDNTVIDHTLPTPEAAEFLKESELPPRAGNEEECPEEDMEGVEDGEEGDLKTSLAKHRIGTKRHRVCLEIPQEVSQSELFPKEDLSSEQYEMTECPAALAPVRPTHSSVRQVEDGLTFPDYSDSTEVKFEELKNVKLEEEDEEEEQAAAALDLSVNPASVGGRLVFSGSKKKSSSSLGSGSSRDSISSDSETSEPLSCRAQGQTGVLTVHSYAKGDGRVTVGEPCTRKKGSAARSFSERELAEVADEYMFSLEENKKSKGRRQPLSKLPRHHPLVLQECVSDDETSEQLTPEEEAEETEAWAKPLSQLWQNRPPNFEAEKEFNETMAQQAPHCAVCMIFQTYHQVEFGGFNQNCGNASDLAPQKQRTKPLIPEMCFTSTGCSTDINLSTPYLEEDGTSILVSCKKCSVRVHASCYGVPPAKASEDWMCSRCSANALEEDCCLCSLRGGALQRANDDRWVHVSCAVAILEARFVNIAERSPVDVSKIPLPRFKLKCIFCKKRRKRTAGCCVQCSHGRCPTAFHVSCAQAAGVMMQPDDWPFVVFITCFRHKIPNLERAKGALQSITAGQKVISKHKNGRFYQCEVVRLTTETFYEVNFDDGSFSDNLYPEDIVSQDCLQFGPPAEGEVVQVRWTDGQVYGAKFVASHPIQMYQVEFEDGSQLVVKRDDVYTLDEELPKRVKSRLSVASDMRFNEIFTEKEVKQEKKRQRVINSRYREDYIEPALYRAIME
# * = called active by the depositor; u = inconclusive; x = no result given; [ ] = remark or other dose. Rows were chosen to be rich in hits. Some 10% of all compounds tested hit in one or more screens of this group. Unless noted, calls follow the shape of the dose curve; as a rule, active = well fitted inhibition curve with a large enough effect; inconclusive = small, poorly fitted or top-dose-only effect; inactive = no such curve, though single readings can be large or run the other way.
SMILES,G9a inh,BAZ2B block,CtBP-E1A blk,Six1-Eya2 blk,HP1b binding inh,JMJD2A Tudor inh
Cc1ccc(NS(=O)(=O)c2cc3[nH]c(=O)c(=O)[nH]c3cc2C)cc1N(C)C,-28%[59 µM],-30%,x,x,5%,-19%
COc1ccccc1C=NNc1nc(C)cc(=O)[nH]1,x,x,-10,-1,7%,u
Nc1nonc1-c1nc2ccccc2n1Cc1c(Cl)cccc1Cl,25%[59 µM],1%,x,x,49%,-5%
CN1CCCN(C(=O)CNC(=O)c2ccccc2F)CC1,x,x,12,29,37%,-4%
O=C(COC(=O)/C=C/c1ccc(Br)o1)Nc1ccccc1F,u,56µM*,x,x,x,x
S=c1[nH]ncn1/N=C/c1ccc(N2CCOCC2)cc1,1.8µM*,-2%,6,2,35%,2.8µM*
CC(=O)Nc1ccc(S(=O)(=O)Nc2ccc3[nH]c(=O)[nH]c3c2)cc1,-9%,25%,0,10,24%,-3%
Cc1cccc(N2C(=O)N(CC(=O)C(C)(C)C)c3ccccc3S2(=O)=O)c1C,9%[59 µM],-7%,x,x,8%,-17%
CN(C)/C=C1/C=C(c2ccccc2)OC1=O,35µM*,-32%,7,4,-15%,-28%
O=C(Nc1cccc(-c2nc3ccccc3o2)c1)c1cccc2c(Cl)cccc12,4%[59 µM],-19%,x,x,19%,-5%
Cc1ccc(NC(=O)CCCn2c(=O)c3cccn3c3cccnc32)c(Cl)c1,0%[59 µM],-18%,x,x,27%,-15%
O=C(c1cc(-c2ccco2)on1)N1CCCc2ccccc21,13µM*,u,-2,-3,-8%,56µM*
CN(C)c1ccc(C(=O)NC2CCCc3ccccc32)cc1 (centres undefined),24%[12.7 µM],-29%,-18,-13,28%,-4%
Cc1oc(-c2cccc(Cl)c2)nc1CN1CCCC(C(=O)NC(C)c2ccc3c(c2)OCCO3)C1 (centres undefined),50µM*,u,-9,-22,21%,u
O=C(Nc1cccc(F)c1F)C1CCN(c2ncccn2)CC1,2%[59 µM],3%,x,x,43%,3%
Cc1onc(-c2ccccc2)c1C(=O)NC(=S)NNC(=O)c1cccnc1,u,6%,1,2,-1%,-2%
Cc1cc(NC(=O)CCC(=O)N(Cc2ccco2)C2(C(=O)NC3CCCC3)CCCCC2)no1,-4%,2%,5,-2,-8%,89µM*
c1ccc(-c2csc3ncn4nnnc4c23)cc1,-22%[12.7 µM],0%,1,3,u,14µM*
CCC(=O)N1N=C(c2ccc(C)o2)CC1c1ccc(N(C)C)cc1 (centres undefined),50µM*,u,-1,-10,-5%,u
Nc1ccc(S(=O)(=O)Nc2ccc(C(=O)c3ccccc3)cc2)cc1,x,-11%,6,1,19%,-19%
CN(C)S(=O)(=O)c1ccc(NC(=O)CSc2nc3ccccc3n2-c2ccccc2)cc1,-5%[59 µM],-27%,-6,-13,-6%,-27%
COc1ccc(NC(=O)C2C3C=CC4(CN(Cc5cccnc5)C(=O)C24)O3)c(OC)c1 (centres undefined),-7%,50µM*,32,22,66%,-3%
Cc1ccccc1C(=O)Oc1cc(-c2ccc3c(c2)OCO3)cc(=O)c2c(C)oc(C)c12,14µM*,u,x,x,1%,-34%
Cc1cccc(NC(=O)CSCC(=O)Nc2ccccc2N2CCCCC2)c1,-28%[59 µM],-3%,4,-2,10%,8%
O=C(Nc1sc2c(c1C(=O)O)CCC2)C(=O)N1CCOCC1,40µM*,50µM*,x,-9,-22%,u
SMILES,G9a inh,BAZ2B block,CtBP-E1A blk,Six1-Eya2 blk,HP1b binding inh,JMJD2A Tudor inh
CCC1(C)Cc2c(sc3nc(SC)n(-c4ccc(C)cc4)c(=O)c23)CO1 (centres undefined),-4%[59 µM],0%,x,x,3%,-18%
COC(C(=O)N/N=C(\C)CC(=O)Nc1ccc(N(C)C)cc1)c1ccccc1 (centres undefined),16µM*,-21%,-3,-12,11%,-26%
O=C(CSc1nnc(-c2ccco2)n1CC1CCCO1)c1ccc(F)cc1 (centres undefined),45µM*,-23%,-2,5,u,3.2µM*
COc1ccc(-n2c(COc3cccc(C)c3)n[nH]c2=S)cc1,17%[0.501 µM],-2%,1,2,18%,u
Cc1ccc(C)c(NC(=O)CSc2ncc3c(n2)-c2ccc(Cl)cc2N(C)S3(=O)=O)c1,-13%[59 µM],-3%,x,x,5%,-7%
CCC(C)(C)c1nnc(NC(=O)C2CCN(C(=O)c3ccco3)CC2)s1,1.8µM*,u,-1,3,u,35µM*
Cc1cc(N2CCN(C)CC2)nc2ccc(NC(=S)N3CCCCC3)cc12,25µM*,u,-11,-9,9%,-32%
CN(C)c1ccc(NC(=O)CN2CCc3ccccc3C2)cc1,13µM*,40µM*,-26,-24,u,50µM*
CCOC(=O)Cc1nnc(NC(=O)C(CC)Sc2nc(C)cc(=O)[nH]2)s1 (centres undefined),71µM*,3%,-14,-12,-18%,u
O=C(c1ccccc1)N1CCN(C2C3CC4CC(C3)CC2C4)CC1 (centres undefined),3%,13%,9,0,22%,-7%
Cc1ccc(CNC(=O)c2ccc(CNS(=O)(=O)c3ccc4c(c3)C(C)(C)C(=O)N4C)cc2)o1,45µM*,-34%,-3,1,18%,-26%
O=C1[O][Bi][O]c2ccccc21,3.2µM*,x,x,x,x,x
COc1cc(OC)c2ccc(=O)oc2c1C(CCN1CCCC1)c1ccc(N(C)C)cc1 (centres undefined),-9%[59 µM],40µM*,-16,-16,-22%,56µM*
COc1ccc(N2C(=O)CSC23C(=O)N(Cc2ccc(C)cc2)c2ccccc23)cc1Cl (centres undefined),1%[59 µM],13%,x,x,67%,-19%
O=C(COc1cccc(F)c1)Nc1nc(-c2ccccn2)cs1,x,x,u,-77*,x,x
O=C(Nc1nnc(-c2ccccc2)s1)c1cccc(S(=O)(=O)N2CCOCC2)c1,u,-4%,2,3,13%,79µM*
